# Assay results reported in PubChem BioAssay (NCATS).
# Records with an inconclusive call do not appear. Unmarked numbers belong to inactive results. Activity calls are given as the source filed them. Calls follow the shape of the dose curve; as a rule, active = well fitted inhibition curve with a large enough effect; inconclusive = small, poorly fitted or top-dose-only effect; inactive = flat fitted curve, though single readings scatter. Peptide text beside a SMILES is read from it.
# System: Zika virus NS2B-NS3 protease
# Test: Primary screen GU AMC qHTS for Zika virus inhibitors (AID 1347154);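 also: 0% = no-inhibitor control and -100% = no-enzyme control; nearly all actives have a fitted effect of over 70% in size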
# Conditions: Zika NS2B-NS3 unlinked protease, AMC fluorogenic substrate; series mostly up to 54.1 µM
# Source text: Avindra Nath, Ph.D., National Institute of Neurological Disorders and Stroke (NINDS), Bethesda, MD
# Radhakrishnan Padmanabhan, Ph.D., Georgetown University (GU), Washington D.C.
# Zika Virus causes congenital defects, including microcephaly and is associated with Guillain-Barre syndrome, eningoencephalitis and myelitis in infected adult. […] Using a target-based approach, we hope to establish a screening paradigm to uncover novel, cell-active NS2B-NS3 protease (Zika Virus) specific inhibitors from NCATS' collection of small molecules using qHTS.
# Early Translation Branch (ETB)
# National Center for Advancing Translational Sciences (NCATS), Rockville, MD
# National Institute of Health (NIH), Bethesda, Maryland
# Padmanabhan lab provided the NS2B hydrophilic domain and NS3 protease domain in a noncovalent complex used for the unlinked assay. Control compound aprotinin is obtained from Thermo Scientific (#78432; Waltham, Massachusetts). NS2B-NS3 AMC substrate (Bz-Nle-Lys-Arg-Arg-AMC; Nle-KRR-AMC) purchased from Bachem (#I-1995; Torrance, CA). Ac-VKTGKR-AMC purchased from Genscript or Bachem, Ac-FAAGKR-AMC purchased from Genscript, Ac-GLVKRR-AMC purchased from Genscript, Ac-LKKR-AMC purchased from Genscript.
# GU AMC unlinked NS2B-NS3 protease qHTS protocol
# Briefly, 3 microL of Zika virus unlinked NS2B-NS3 protease (25 nM for linked final concentration), in assay buffer (10 mM Tris-HCl pH 8.0 with 0.01% Tween 20) was dispensed into a 1,536-well solid-bottom black plate (Greiner Bio One, Monroe, NC). […] Plates were then read immediately on a ViewLux High-throughput CCD imager (PerkinElmer, Waltham, MA) equipped with standard UV fluorescence optics (340(30) nm excitation, 450(20) nm emission) then incubated (room temperature, protected from light) for 15 minutes (~20% conversion). The change in fluorescence intensity over the 15-minute reaction period was normalized against no-inhibitor and no-enzyme controls and the resulting percent inhibition data were fitted to a 4-parameter Hill equation. Aprotinin was used as the intraplate control.
SMILES,"activity change, negative = inhibition",outcome
CCCCC/C=C\C/C=C\CCCCCCCC(=O)O,4.61% [at 6.83 µM],
CC1=C(/C=C/C(C)=C/C=C/C(C)=C/CO)C(C)(C)CCC1,,inactive
COC(=O)C1=C(C)NC(C)=C(C(=O)OCCCN2CCC(c3ccccc3)(c3ccccc3)CC2)[C@H]1c1cccc([N+](=O)[O-])c1,,inactive
CC(=O)N[C@@H](CC(=O)O)C(=O)N[C@@H](CCC(=O)O)C(=O)O (Ac-Asp-Glu-OH),,inactive
CCOC(=O)C1=CC2(CC)CCCN3CCc4c(n1c1ccccc41)C32 (stereo unspecified),,inactive
CC(NC(=O)Cc1cc(F)cc(F)c1)C(=O)NC(C(=O)OC(C)(C)C)c1ccccc1 (stereo unspecified),,inactive
CC(=O)OC(C)OC(=O)C(C)c1ccc(-c2ccccc2)c(F)c1 (stereo unspecified),,inactive
CNc1cc(OC)c(C(=O)N[C@H]2CCN(Cc3ccccc3)[C@H]2C)cc1Cl,,inactive
CCCC(=O)Nc1ncnc2c1ncn2[C@@H]1O[C@@H]2COP(=O)(O)O[C@H]2[C@H]1OC(=O)CCC,,inactive
O=C(O)CC/C=C\CC[C@H]1[C@@H](N2CCCCC2)[C@@H](O)C[C@@H]1OCc1ccc(-c2ccccc2)cc1,,inactive
CC(C)N=c1cc2n(-c3ccc(Cl)cc3)c3ccccc3nc-2cc1Nc1ccc(Cl)cc1,,inactive
